# Experimental data from PubChem BioAssay (NCATS).
# Records with an inconclusive call do not appear. Where a call stands in place of a potency, no number is given. The source made the active and inactive calls. Unless noted, the call rests on the fitted dose curve; in most records, active means well fitted curve in the direction sought with a large enough effect; inconclusive means small, poorly fitted or top-dose-only effect, or another doubt; inactive means no such curve, though single readings can be large; an effect the other way counts as inactive or inconclusive.
# Assays:
# [1] = qHTS Assay for Identification of Small Molecule Inducers of Hypoxia Response (AID 2120; active means well fitted curve in the direction sought with a large enough effect in the signal ratio, with a control signal flat, not every such curve was filed as active; the % refers to the signal ratio)
# Procedure, shortened: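 ME-180 HRE-bla cells plated in Opti-MEM/0.5% dialyzed FBS, rested 4-5 h, then dosed with compound titrations by pin tool. After 17 h at 37 degrees C, CCF4 dye loaded 2.5 h at RT; 460/530 nm ratio gave %Activity and AC50.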
# [2] = qHTS for differential inhibitors of proliferation of Plasmodium falciparum line D10 (AID 1877);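 further: parasites grown with compound for 72 h before DNA staining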; further: potency means the concentration at half of the fitted maximal effect
# [3] = qHTS for differential inhibitors of proliferation of Plasmodium falciparum line Dd2 (AID 1882); conditions: Potency: Plasmodium falciparum Dd2 proliferation inhibition; further: nearly all actives have a fitted effect of over 65% in size; further: potency means the concentration at half of the fitted maximal effect
# Procedure, shortened: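 Dd2-infected erythrocytes (0.3% parasitemia, 2.5% hematocrit final) incubated with compound 72 h at 37 C, 5% CO2; lysed with saponin/Triton buffer containing SYBR Green I, incubated overnight in the dark, then read by fluorescence (485/535 nm). Normalized to 0.29 uM artemisinin and DMSO.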
# [4] = qHTS for differential inhibitors of proliferation of Plasmodium falciparum line W2 (AID 1883); conditions: Potency: Plasmodium falciparum W2 proliferation inhibition;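 further: parasites grown with compound for 72 h before lysis and staining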; further: potency means the concentration at half of the fitted maximal effect
# [5] = qHTS for differential inhibitors of proliferation of Plasmodium falciparum line HB3 (AID 1886); conditions: Potency: Plasmodium falciparum HB3 proliferation inhibition;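 further: parasites grown with compound for 72 h before SYBR Green readout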; further: potency means the concentration at half of the fitted maximal effect
# [6] = target: Ferritin light chain (Equus caballus) (UniProt P02791); assay: qHTS Validation Assay for Identification of Novel General Anesthetics (AID 2323)
# Procedure, shortened: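 Horse-spleen apoferritin (10 uM) in PBS with 50% saturated 1-aminoanthracene; compounds pin-transferred, 10 min at room temperature. Fluorescence read at 380/535 nm, normalized to free 1-AMA and 1-AMA/apoferritin values; four-parameter Hill fit.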
# [7] = target: ATP-dependent DNA helicase Q1 (Homo sapiens) (UniProt P46063); assay: qHTS Validation Assay for Inhibitors of RecQ-Like Dna Helicase 1 (RECQ1) (AID 2353); further: potency means the concentration at half of the fitted maximal effect
# Procedure, shortened: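 50 nM RECQ1T1 preincubated 15 min with compound in Tris pH 8.0 buffer with MgCl2, DTT, Tween-20 and 2.5 ug/ml poly(dI-dC); started with 200 nM TAMRA/BHQ-2 forked duplex and 2 mM ATP. Unwinding read as fluorescence (525/598 nm), two reads 2 h apart.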
# [8] = target: RecQ-like DNA helicase BLM (Homo sapiens) (UniProt P54132); assay: qHTS Validation Assay for Inhibitors of Bloom's syndrome helicase (BLM) (AID 2364)
# Procedure, shortened: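 Forked 20-bp duplex substrate (200 nM, TAMRA/BHQ-2) plus 2 mM ATP added after 15 min compound preincubation with 50 nM enzyme, pH 8.0, poly(dI-dC) 2.5 ug/ml. Strand separation followed by fluorescence (525/598 nm) over 2 h, normalized to enzyme-free and DMSO controls.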
# [9] = Cytometric Cell-Based qHTS for Inhibitors of the mTORC1 Signaling Pathway in MEF (Tsc2-/-, p53-/-) Cells (AID 2660);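 further: percent of cells above a phospho-rpS6 to PI ratio cutoff in each well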
# Procedure, shortened: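 Tsc2-/-, p53-/- MEFs (empty vector) exposed to compound 24 h at 37 C, fixed, stained with Alexa-488 anti-phospho-rpS6 Ser235/236 and propidium iodide. Acumen laser scanning; phospho-S6/PI ratio thresholded against 7.5 nM rapamycin, reported as % positive cells.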
# [10] = High Content Imaging Cell-Based qHTS for Inhibitors of the mTORC1 Signaling Pathway in MEF (Tsc2-/-, p53-/-) Cells (AID 2666); conditions: at 38.3 µM (top of the series);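 further: percent of cells scored positive for phospho-rpS6 Ser235/236 immunostaining by imaging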
# Procedure, shortened: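 Cells were plated, dosed with compound after 24 hrs, and incubated another 24 hrs at 37 degree Celsius. Fixed cells were immunostained for phospho-rpS6 Ser235/236 and counterstained, and the normalized signal was scored as % active cells against rapamycin and DMSO controls.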
# [11] = High Content Imaging Cell-Based qHTS for Inhibitors of the mTORC1 Signaling Pathway in MEF Cells (AID 2667);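 further: Tsc2-/- p53-/- MEFs stably re-expressing wild-type Tsc2 exposed 24 h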
# Procedure, shortened: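 Immunofluorescence for rpS6 phosphorylation in MEFs of Tsc2-/-, p53-/- background rescued with WT Tsc2. Compound exposure lasted 24 hrs. Inhibition was scored against rapamycin-treated control wells.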
# [12] = Cytometry Cell-Based qHTS for Inhibitors of the mTORC1 Signaling Pathway in MEF cells (AID 2668);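 further: Tsc2-/- p53-/- mouse embryonic fibroblasts stably re-expressing wild-type Tsc2; percent cells positive for phospho-rpS6 Ser235/236 relative to propidium iodide stain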
# Procedure, shortened: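 MEFs (Tsc2-/-, p53-/- stably expressing WT Tsc2) treated 24 h at 37 degree Celsius, fixed, stained with Alexa-488 anti-phospho-rpS6 Ser235/236 and propidium iodide; Acumen laser scanning. Reported as % positive cells, phospho-S6 normalized to PI.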
# [13] = Validation screen for inhibitors of Lassa infection (AID 463096; calls by dose curve)
# [14] = Validation screen for small molecules that induce DNA re-replication in MCF 10A normal breast cells (AID 463097); further: nearly all actives have a fitted effect of over 60% in size
# Procedure, shortened: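 MCF 10A cells exposed to compound 48 hr at 37 C, 5% CO2, then Hoechst-stained 40 min. Laser-scanning imaging of nuclear DNA content (405 nm ex, 500-530 nm em); re-replication scored as rise in nuclei with elevated fluorescence intensity.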
# [15] = target: Ubiquitin carboxyl-terminal hydrolase 2 (Homo sapiens) (UniProt O75604); assay: qHTS Validation Assay for Inhibitors of Ubiquitin-specific Protease USP2a Using CHOP2 as the Reporter (AID 463106)
# Procedure, shortened: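 10nM USP2 core + cpd, 30min RT; add 25nM Ub-CHOP2/25nM substrate; 60min RT; FI 485/531nm. Buffer Tris pH 8.0, CaCl2, BME, CHAPS. Norm. to NEM = 100% inhibition; time-zero read flags fluorescent artifacts.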
# [16] = target: DNA polymerase III PolC-type (Bacillus subtilis (strain 168)) (UniProt P13267); assay: qHTS Validation Assay for the Inhibitors of DNA Replication in Gram-Positive Bacteria (AID 485295);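 further: PicoGreen fluorescence of double-stranded DNA made on primed circular M13 template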
# Procedure, shortened: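 Reconstituted B. subtilis Pol III holoenzyme (PolC, beta clamp, SSB, primase) preincubated with compound, then M13Gori single-stranded circular template with dNTPs/NTPs added; room temperature reaction. Stopped with EDTA/PicoGreen; dsDNA fluorescence read, EDTA as full-inhibition control.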
# [17] = target: Tumor susceptibility gene 101 protein (Homo sapiens) (UniProt Q99816); assay: qHTS Validation Assay for Iinhibitors of HIV-1 Budding by Blocking the Interaction of PTAP/TSG101 (AID 485342; calls by dose curve)
# Procedure, shortened: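 Tsg101 binding domain (10 uM) with FITC-labeled PTAP peptide (50 nM) in HEPES pH 7.5 buffer, 20 min at r.t. with compounds. Binding measured by fluorescence polarization.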
# [18] = qHTS Validation Assay to Find Inhibitors of Chronic Active B-Cell Receptor Signaling (AID 485345; active means well fitted curve in the direction sought with a large enough effect in the main read-out, with a control signal flat, not every such curve was filed as active)
# Procedure, shortened: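 Read-out: ratio of filter-corrected green (IkappaBalpha fusion) to red (native) luciferase signal in doxycycline-induced TMD8 cells after 4 h at 37C. Titration spanned 46 uM–3 nM; Data were normalised to basal cells and 10 uM MG-132 wells.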
# [19] = target: Beta-2 adrenergic receptor (Homo sapiens) (UniProt P07550); assay: qHTS validation assay of beta-arrestin-biased ligands of beta2-adrenergic receptor (AID 485366)
# Procedure, shortened: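 Tango cells expressing recombinant beta2-AR and beta-arrestin with tTA-driven luciferase, in DMEM with 1% FBS. Compounds were titrated up to 46 microM for 18 hr at 37 degrees C. Luminescence was read 15 min after substrate; curves were fitted and class-assigned.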
# [20] = qHTS Assay for Modulators of Human Peripheral Myelin Protein 22 (PMP22) Expression/Activity (AID 1967; active means well fitted curve in the direction sought with a large enough effect in the signal ratio; the % refers to the signal ratio)
# Procedure, shortened: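 Mouse MSC80 Schwann cells carrying Pmp22 promoter–green click beetle luciferase plus EF-alpha–red luciferase control, dosed 24 h at 37 °C. Dual-filter luminescence, overlap-corrected; %Activity from green/red ratio normalised to untreated cells, concentration-response curves fitted.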
# Sequence of RecQ-like DNA helicase BLM (Homo sapiens) (P54132 whole entry, looked up): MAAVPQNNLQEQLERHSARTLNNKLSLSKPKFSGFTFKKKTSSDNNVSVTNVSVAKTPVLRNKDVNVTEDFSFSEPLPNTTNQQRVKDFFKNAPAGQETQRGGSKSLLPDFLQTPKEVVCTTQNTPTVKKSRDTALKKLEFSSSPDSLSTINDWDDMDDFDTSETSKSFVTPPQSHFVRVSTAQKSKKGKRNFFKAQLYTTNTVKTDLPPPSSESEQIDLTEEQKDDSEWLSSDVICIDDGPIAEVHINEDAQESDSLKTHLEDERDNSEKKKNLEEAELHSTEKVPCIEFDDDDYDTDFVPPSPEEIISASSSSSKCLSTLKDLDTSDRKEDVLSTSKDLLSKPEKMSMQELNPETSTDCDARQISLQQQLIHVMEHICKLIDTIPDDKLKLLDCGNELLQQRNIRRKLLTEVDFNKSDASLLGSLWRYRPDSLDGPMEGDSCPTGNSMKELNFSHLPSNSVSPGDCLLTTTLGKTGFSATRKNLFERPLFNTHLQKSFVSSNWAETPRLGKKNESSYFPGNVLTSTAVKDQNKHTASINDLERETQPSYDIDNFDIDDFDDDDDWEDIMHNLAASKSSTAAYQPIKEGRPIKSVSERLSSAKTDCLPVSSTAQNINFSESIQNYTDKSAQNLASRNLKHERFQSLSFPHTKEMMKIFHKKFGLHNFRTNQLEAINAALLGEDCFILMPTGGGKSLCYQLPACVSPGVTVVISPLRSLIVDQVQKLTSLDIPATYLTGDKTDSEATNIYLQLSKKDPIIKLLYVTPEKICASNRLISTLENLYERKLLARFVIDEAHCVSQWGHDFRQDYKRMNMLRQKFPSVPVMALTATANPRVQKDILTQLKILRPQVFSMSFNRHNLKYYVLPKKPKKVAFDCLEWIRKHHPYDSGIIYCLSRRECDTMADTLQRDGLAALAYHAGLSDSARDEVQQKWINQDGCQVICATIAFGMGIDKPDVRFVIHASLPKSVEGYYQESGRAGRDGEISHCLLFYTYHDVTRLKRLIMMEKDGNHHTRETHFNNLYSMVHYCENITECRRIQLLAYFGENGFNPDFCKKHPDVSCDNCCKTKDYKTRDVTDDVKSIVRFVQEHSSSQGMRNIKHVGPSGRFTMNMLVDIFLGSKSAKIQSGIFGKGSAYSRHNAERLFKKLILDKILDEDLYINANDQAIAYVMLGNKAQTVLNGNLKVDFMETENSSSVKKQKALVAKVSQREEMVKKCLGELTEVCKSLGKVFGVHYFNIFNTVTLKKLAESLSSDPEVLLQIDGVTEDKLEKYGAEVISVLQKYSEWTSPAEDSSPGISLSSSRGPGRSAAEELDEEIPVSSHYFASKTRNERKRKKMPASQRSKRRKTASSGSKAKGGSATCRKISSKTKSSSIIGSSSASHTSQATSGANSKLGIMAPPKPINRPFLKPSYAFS
# Sequence of Ferritin light chain (Equus caballus) (P02791 2-175 limits assumed): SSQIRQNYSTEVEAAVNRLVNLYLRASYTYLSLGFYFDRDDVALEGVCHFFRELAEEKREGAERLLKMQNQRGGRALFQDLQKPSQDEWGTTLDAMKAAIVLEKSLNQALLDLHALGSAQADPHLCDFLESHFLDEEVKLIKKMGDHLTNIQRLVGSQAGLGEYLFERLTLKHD
# Sequence of DNA polymerase III PolC-type (Bacillus subtilis (strain 168)) (P13267 whole entry, looked up): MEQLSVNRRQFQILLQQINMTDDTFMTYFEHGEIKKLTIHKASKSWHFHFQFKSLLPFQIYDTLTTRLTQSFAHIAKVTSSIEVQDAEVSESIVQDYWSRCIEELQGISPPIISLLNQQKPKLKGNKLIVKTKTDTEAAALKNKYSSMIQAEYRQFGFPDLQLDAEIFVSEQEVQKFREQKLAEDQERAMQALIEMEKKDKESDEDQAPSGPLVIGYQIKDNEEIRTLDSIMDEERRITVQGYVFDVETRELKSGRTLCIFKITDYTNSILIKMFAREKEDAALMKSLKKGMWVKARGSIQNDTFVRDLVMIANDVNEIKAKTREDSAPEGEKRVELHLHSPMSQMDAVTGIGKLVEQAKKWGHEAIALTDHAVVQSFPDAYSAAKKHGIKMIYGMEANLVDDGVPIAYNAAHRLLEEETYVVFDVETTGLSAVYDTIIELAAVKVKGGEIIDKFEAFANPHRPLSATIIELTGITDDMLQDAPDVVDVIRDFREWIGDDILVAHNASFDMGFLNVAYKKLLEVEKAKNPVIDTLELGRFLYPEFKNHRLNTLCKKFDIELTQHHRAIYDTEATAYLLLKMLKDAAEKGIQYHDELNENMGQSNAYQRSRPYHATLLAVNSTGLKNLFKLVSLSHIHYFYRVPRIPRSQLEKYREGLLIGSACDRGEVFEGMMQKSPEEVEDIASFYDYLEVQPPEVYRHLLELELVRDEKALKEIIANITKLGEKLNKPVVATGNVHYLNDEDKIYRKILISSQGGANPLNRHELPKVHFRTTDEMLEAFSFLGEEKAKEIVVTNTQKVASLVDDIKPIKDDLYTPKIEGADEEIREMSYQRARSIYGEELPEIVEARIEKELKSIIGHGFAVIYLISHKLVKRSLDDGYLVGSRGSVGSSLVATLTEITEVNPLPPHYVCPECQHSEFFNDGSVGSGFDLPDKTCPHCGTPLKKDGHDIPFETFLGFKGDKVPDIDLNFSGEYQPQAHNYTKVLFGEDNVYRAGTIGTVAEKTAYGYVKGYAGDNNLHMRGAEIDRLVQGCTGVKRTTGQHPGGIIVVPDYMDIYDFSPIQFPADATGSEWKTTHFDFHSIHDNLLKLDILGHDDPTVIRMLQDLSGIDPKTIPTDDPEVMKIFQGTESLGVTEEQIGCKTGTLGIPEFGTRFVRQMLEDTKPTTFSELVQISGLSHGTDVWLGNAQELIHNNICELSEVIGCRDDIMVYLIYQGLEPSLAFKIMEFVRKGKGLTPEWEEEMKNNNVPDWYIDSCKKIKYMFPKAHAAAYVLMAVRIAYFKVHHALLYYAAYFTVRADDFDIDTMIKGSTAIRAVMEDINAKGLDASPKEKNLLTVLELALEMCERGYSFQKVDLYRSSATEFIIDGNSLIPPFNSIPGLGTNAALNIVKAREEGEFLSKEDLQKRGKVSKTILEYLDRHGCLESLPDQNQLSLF
# Sequence of Ubiquitin carboxyl-terminal hydrolase 2 (Homo sapiens) (O75604 whole entry, looked up): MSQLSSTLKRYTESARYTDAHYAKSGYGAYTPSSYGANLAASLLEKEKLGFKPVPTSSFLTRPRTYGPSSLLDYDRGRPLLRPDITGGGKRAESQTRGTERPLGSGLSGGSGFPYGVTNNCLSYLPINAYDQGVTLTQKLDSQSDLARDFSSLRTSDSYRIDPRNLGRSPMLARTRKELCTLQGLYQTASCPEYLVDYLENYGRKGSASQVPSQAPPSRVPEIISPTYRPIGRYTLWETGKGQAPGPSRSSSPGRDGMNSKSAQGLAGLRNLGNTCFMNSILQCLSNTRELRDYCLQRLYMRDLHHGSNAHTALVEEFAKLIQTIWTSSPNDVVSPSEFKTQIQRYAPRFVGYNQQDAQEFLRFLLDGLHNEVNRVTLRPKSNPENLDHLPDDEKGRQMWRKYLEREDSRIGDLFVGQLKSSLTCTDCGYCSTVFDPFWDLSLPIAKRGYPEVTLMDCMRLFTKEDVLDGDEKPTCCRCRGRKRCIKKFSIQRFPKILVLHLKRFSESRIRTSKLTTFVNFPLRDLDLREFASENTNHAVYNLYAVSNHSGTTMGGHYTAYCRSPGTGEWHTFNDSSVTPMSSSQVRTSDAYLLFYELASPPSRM
# Sequence of Beta-2 adrenergic receptor (Homo sapiens) (P07550 whole entry, looked up): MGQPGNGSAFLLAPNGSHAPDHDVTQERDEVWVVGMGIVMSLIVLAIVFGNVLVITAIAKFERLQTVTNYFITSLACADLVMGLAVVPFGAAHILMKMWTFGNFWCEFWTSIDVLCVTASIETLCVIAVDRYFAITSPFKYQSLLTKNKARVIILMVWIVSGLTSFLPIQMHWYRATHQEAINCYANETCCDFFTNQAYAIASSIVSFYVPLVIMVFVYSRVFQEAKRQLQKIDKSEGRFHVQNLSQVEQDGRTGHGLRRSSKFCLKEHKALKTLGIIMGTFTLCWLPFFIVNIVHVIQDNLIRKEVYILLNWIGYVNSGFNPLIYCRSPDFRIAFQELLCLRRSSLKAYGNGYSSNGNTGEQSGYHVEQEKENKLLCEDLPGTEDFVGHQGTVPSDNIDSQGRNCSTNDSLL
# Sequence of Tumor susceptibility gene 101 protein (Homo sapiens) (Q99816 whole entry, looked up, the tested form may be a part): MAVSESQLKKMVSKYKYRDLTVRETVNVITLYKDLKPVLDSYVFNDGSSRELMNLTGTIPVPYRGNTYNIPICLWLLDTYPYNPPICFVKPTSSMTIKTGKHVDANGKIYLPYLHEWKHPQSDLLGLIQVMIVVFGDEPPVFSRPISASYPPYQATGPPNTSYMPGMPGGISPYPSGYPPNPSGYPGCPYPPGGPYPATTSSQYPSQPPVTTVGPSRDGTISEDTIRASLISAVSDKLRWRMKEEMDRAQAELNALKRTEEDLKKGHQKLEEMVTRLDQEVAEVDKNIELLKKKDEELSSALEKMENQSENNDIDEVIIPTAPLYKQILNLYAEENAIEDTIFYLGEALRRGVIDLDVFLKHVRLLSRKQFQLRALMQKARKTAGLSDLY
smiles,measurement,setting,value
COc1cc(OC)c(OC)cc1C=O,outcome,[1],inactive
COP(=S)(OC)Oc1ccc(SC)c(C)c1,outcome,[1],inactive
O=P1(N(CCCl)CCCl)NCCCO1 (stereo not given),Potency,[2],inactive
same,Potency,[3],inactive
same,Potency,[4],inactive
same,Potency,[5],inactive
same,outcome,[6],inactive
same,Potency,[7],inactive
same,outcome,[8],inactive
same,outcome,[9],inactive
same,outcome,[10],inactive
same,outcome,[11],inactive
same,outcome,[12],inactive
same,outcome,[13],inactive
same,outcome,[14],inactive
same,outcome,[15],inactive
same,outcome,[16],inactive
same,outcome,[17],inactive
same,outcome,[18],inactive
same,outcome,[19],inactive
NC/C=C/C(=O)O,outcome,[13],inactive
CCC(C)(C)c1ccc(O)cc1,outcome,[1],inactive
O=C(O)CCCc1ccc(N(CCCl)CCCl)cc1,Potency,[4],11.2 µM (active)
same,outcome,[1],inactive
same,outcome,[6],inactive
same,Potency,[7],inactive
same,outcome,[9],inactive
same,outcome,[10],inactive
same,outcome,[11],inactive
same,outcome,[12],inactive
same,outcome,[13],inactive
same,outcome,[15],inactive
same,outcome,[16],inactive
same,outcome,[17],inactive
same,outcome,[19],inactive
CC(=O)N1CCN(c2ccc(OC[C@H]3CO[C@](Cn4ccnc4)(c4ccc(Cl)cc4Cl)O3)cc2)CC1,Potency,[2],10 µM (active)
same,Potency,[3],7.94 µM (active)
same,Potency,[4],7.08 µM (active)
same,Potency,[5],11.2 µM (active)
same,outcome,[13],inactive
CN(C)CCOC(=O)COc1ccc(Cl)cc1,outcome,[13],inactive
Nc1ccccc1,outcome,[1],inactive
CC(C)C(=O)c1c(C(C)C)nn2ccccc12,outcome,[13],inactive
Cc1ncsc1CCCl,outcome,[9],inactive
same,outcome,[10],inactive
same,outcome,[11],inactive
same,outcome,[12],inactive
same,outcome,[15],inactive
same,outcome,[16],inactive
same,outcome,[17],inactive
same,outcome,[18],inactive
same,outcome,[19],inactive
CCCCC/C=C\C/C=C\C/C=C\C/C=C\CCCC(=O)NCC(=O)O,Potency,[3],inactive
same,Potency,[5],14.1 µM (active)
same,outcome,[6],inactive
same,Potency,[7],3.98 µM (active)
same,outcome,[8],inactive
same,outcome,[9],inactive
same,outcome,[10],inactive
same,outcome,[11],inactive
same,outcome,[12],inactive
same,outcome,[13],inactive
same,outcome,[14],inactive
same,outcome,[16],inactive
same,outcome,[17],inactive
same,outcome,[18],inactive
same,outcome,[19],inactive
CC(NC(C)(C)C)C(=O)c1cccc(Cl)c1 (stereo not given),Potency,[2],inactive
same,Potency,[5],inactive
same,outcome,[20],inactive
same,outcome,[6],inactive
same,Potency,[7],inactive
same,outcome,[9],inactive
same,outcome,[10],inactive
same,outcome,[11],inactive
same,outcome,[12],inactive
same,outcome,[13],inactive
same,outcome,[14],inactive
same,outcome,[15],inactive
same,outcome,[16],inactive
same,outcome,[17],inactive
same,outcome,[18],inactive
same,outcome,[19],inactive
COc1ccc2c(c1OC)C(=O)O[C@H]2[C@@H]1c2cc3c(cc2CCN1C)OCO3,outcome,[9],inactive
same,outcome,[10],inactive
same,outcome,[11],inactive
same,outcome,[12],inactive
same,outcome,[15],inactive
same,outcome,[16],inactive
same,outcome,[17],inactive
same,outcome,[19],inactive
C[C@]12CCC(=O)C=C1CC[C@@H]1[C@@H]2CC[C@@]2(C)[C@H]1CC[C@]2(C)O,outcome,[1],inactive
CCOC(=O)CC(SP(=S)(OC)OC)C(=O)OCC (stereo not given),outcome,[1],inactive
O=c1[nH]c(=O)n([C@H]2C[C@H](O)[C@@H](CO)O2)cc1Br,outcome,[13],inactive
CCC1(c2ccc(N)cc2)CCC(=O)NC1=O (stereo not given),Potency,[2],inactive
same,Potency,[3],inactive
same,Potency,[4],inactive
same,Potency,[5],inactive
same,outcome,[6],inactive
same,Potency,[7],inactive
same,outcome,[8],inactive
same,outcome,[9],inactive
same,outcome,[10],inactive
same,outcome,[11],inactive
same,outcome,[12],inactive
same,outcome,[13],inactive
same,outcome,[14],inactive
same,outcome,[15],inactive
same,outcome,[16],inactive
same,outcome,[17],inactive
same,outcome,[18],inactive
same,outcome,[19],inactive
C[C@]12CCC(=O)C=C1CC[C@@H]1[C@@H]2CC[C@]2(C)C(=O)CC[C@@H]12,Potency,[3],inactive
same,Potency,[5],inactive
same,outcome,[6],inactive
same,Potency,[7],inactive
same,outcome,[13],inactive
same,outcome,[14],inactive
Cc1ccc(Cl)c(Nc2ccccc2C(=O)O)c1Cl,outcome,[13],inactive
Oc1ccc(Cl)cc1,outcome,[1],inactive
